Records with an inconclusive call do not appear. Where a call stands in place of a potency, no number is given. Calls of active or inactive are those of the source. Calls come from the whole dose curve; as a rule, active = well fitted inhibition curve with a large enough effect; inconclusive = small, poorly fitted or top-dose-only effect; inactive = flat fitted curve, though single readings scatter.
target: Luciferin 4-monooxygenase (Photinus pyralis) (UniProt P08659); assay: qHTS screen for small molecules that inhibit ELG1-dependent DNA repair: SAR in Biochemical Luciferin Assay; details: purified firefly luciferase, luciferin luminescence counter-screen; series mostly up to 57.5 µM
Source text: Cancer cells divide rapidly compared to normal cells in the body. During cell division, cancer cells need to duplicate their genome by DNA replication. The failure of genome duplication leads to cancer cells' death. Therefore, inhibitors of DNA replication could specifically kill cancer cells. Based on this concept, many chemotherapeutic agents were developed and have been used to treat cancer patients. However, there are a limited number of agents available in the clinical setting, and some of those that do exist have low efficacy and severe side effects. Therefore, if we can find the compounds that effectively block DNA replication either by directly damaging DNA or by inhibiting other cellular mechanisms, the options for cancer treatment will be broadened. With this in mind, we developed a quantitative high-throughput ELG1-luciferase reporter gene assay. Small molecules that specifically block ELG1 function in response to DNA damage can be identified by monitoring the suppression of luciferase activity. Since ELG1 defines a pathway for repairing DNA damage, agents blocking ELG1 function can be used to sensitize cancer cells to chemotherapeutic agents whose mechanism of action involves the induction of DNA damage. This counter assay is a luciferase assay, that following treatment with putative ELG1 antagonists, aims to eliminate luciferase enhancers/inhibitors. NIH Molecular Libraries Probe Production Network [MLPCN] NIH Chemical Genomics Center [NCGC] MLPCN Grant: R03 MH092164 Assay Provider: Kyungjae Myung, NHGRI, NIH
3 uL of substrate reagent will be pipetted into each well in 1536-well white, solid-bottom plates using a FRD dispenser, followed by addition of 23 nL of DMSO or compounds by pintool. After compound addition, 1 µL of luciferase will be added into the wells. The plates will be read in a ViewLux CCD-based plate reader.

Row | Compound | Potency
1 | CC(/C=C/C(=O)NO)=C\[C@@H](C)C(=O)c1ccc(N(C)C)cc1 | inactive
2 | COc1ccc(OC)c(-c2nnc3n2N=C(c2ccc(OC)c(OC)c2)CS3)c1 | inactive
3 | CN(Cc1ccco1)c1ncnc2ccc(-c3cccc(Cl)c3)cc12 | inactive
4 | O=C(COc1ccccc1F)Nc1ccc(-c2nc3ccccc3s2)cc1 | inactive
5 | OCC1OC(n2cnc3c(=S)nc[nH]c32)C(O)C1O (stereo not given) | inactive
6 | CS[C@@H]1SC[C@H]2C(=O)N(C)C(C(C)C)C(=O)OC[C@@H](NC(=O)c3cnc4ccccc4n3)C(=O)N[C@@H](C)C(=O)N(C)[C@H]1C(=O)N(C)C(C(C)C)C(=O)OC[C@@H](NC(=O)c1cnc3ccccc3n1)C(=O)N[C@@H](C)C(=O)N2C (stereo not given in full) | inactive
7 | Cc1csc(CNc2ncnc3ccc(-c4ccoc4)cc23)c1 | inactive
8 | c1cncc(CNc2ncnc3ccc(-c4ccoc4)cc23)c1 | inactive
9 | Cc1nc(Nc2nc3ccccc3o2)nc2c1CCCC2 | 651 nM (active)
10 | O=c1[nH]c(-c2ccc(-c3cccc(Cl)c3)o2)nc2ccccc12 | 461 nM (active)
11 | N#Cc1ccc(-c2ccc(-c3nc4ccccc4c(=O)[nH]3)o2)cc1 | inactive
12 | CN(C)c1cccc(-c2ccnc(N3CCC(C(N)=O)CC3)n2)c1 | 16400 nM (active)
13 | O=C(Nc1ccccn1)c1sc2ccccc2c1Cl | 164 nM (active)
14 | COc1ccc(C2=Nn3c(nnc3-c3ccccc3OC)SC2)cc1OC | inactive
15 | COc1cc2c(cc1OC)C1C(=O)c3c(O)cc4c(c3OC1CO2)C=CC(C)(C)O4 (stereo not given) | inactive

From PubChem BioAssay AID686933 (National Center for Advancing Translational Sciences (NCATS), 2013)
